The results in this text go back to the supplement of paper PMC8047044.

This assay has as its system Neuro-2a. As to the kind of experiment: neurite formation score, plate-normalized to DMSO control mean 5.04 (score (0-8 scale)); higher = more or longer neurites. To be noted: 0.1 µM. The method, then: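 Neuro-2a mouse neuroblastoma cells in PLL-coated 96-well plates were pre-treated for 1 h in DMEM(+) with each kinase inhibitor at 0.1 µM, then switched to serum-free DMEM(-) with inhibitor to induce neurite outgrowth and fixed about 2-3 h later. Three blinded observers scored neurite formation from 0 (no neurites) to 8 (long neurites on almost all cells).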
Regarding `N#CC(C#N)=Cc1ccc(O)c(O)c1`, the neurite formation score was 5.38.
Next, `Cc1ccccc1-n1c(Cn2cnc3c(N)ncnc32)nc2cccc(C)c2c1=O`: 4.75; `CC(C)(C)c1cc(C=C(C#N)C#N)cc(Br)c1O`: 5.04; `COc1ccc2c(c[n+](C)c3c4cc5c(cc4ccc23)OCO5)c1OC` [Chelerythrine Chloride]: 4.04.
Regarding `COC[C@H]1OC(=O)c2coc3c2[C@@]1(C)C1=C(C3=O)[C@@H]2CCC(=O)[C@@]2(C)C[C@H]1OC(C)=O` [Wortmannin], the neurite formation score stood at 4.58.
`CC(C)(C)c1cc(C=C(C#N)C#N)cc(C(C)(C)C)c1O` [Tyrphostin 9] came in with a neurite formation score of 4.92.
In turn, `CCN1CCN(C(=O)Cc2ccc(Nc3ncc(F)c(Nc4ccc(C(=O)Nc5ccccc5Cl)cc4)n3)cc2)CC1` [Aurora A Inhibitor I] returned a neurite formation score of 4.92.
Next, `COc1cc([C@@H]2c3cc4c(cc3[C@H](O)[C@H]3COC(=O)[C@@H]23)OCO4)cc(OC)c1OC`: 2.38; `Cn1cc(C2=C(c3cn(C4CCN(Cc5ccccn5)CC4)c4ccccc34)C(=O)NC2=O)c2ccccc21`: 2.38; `O=c1[nH]c2ccccc2n1C1CCN(Cc2ccc(-c3[nH]c4cc5ncnc5cc4nc3-c3ccccc3)cc2)CC1` [AKT inhibitor VIII]: 3.38.
Compound `O=c1[nH]c2ccc(Cl)cc2c(N[C@@H]2CN3CCC2CC3)c1-c1nc2ccccc2[nH]1` gave a neurite formation score of 4.92.
Next, `COc1ccc(N(C(=O)Oc2c(C)cccc2C)c2ccnc(Nc3ccc(N4CCN(C)CC4)cc3)n2)c(OC)c1`: 5.08.
